Bioassay records from PubChem.
Rows were chosen to be rich in hits. Some 13% of all compounds tested hit in one or more screens of this group.
miR-21 reporter = qHTS Assay for Modulators of miRNAs and/orActivators of miR-21. HeLa miR-21 FLuc reporter, luciferase, 48 h. Potency, µM (top dose mostly 38.3 µM), actives largely listed as activators. 340,000 tested, under 10 active. AID 2288, 2010;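 also: miR-21 action dims this reporter so a rising signal means less miR-21 action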
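HeLa cells endogenously expressing miR-21, stably carrying CMV-driven firefly luciferase with a downstream miR-21 binding site, 2000 cells/well. Titrations up to approximately 40 uM, 48 hours; luciferase luminescence read.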
Sfp PPTase inh = qHTS Assay for Inhibitors of Bacillus subtilis Sfp phosphopantetheinyl transferase (PPTase); 4'-phosphopantetheinyl transferase ffp (Bacillus subtilis), Q9F4F7; Biochemical Sfp PPTase activity, qHTS; Potency, µM, actives largely listed as inhibitors; hit rate 3.5% among 310,000; AID 1490, 2009;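 also: the enzyme is Sfp with the accession as filed and its product quenches rhodamine fluorescence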
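Fluorescence-quenching assay with 15 nM Sfp, 5 uM rhodamine-CoA and 12.5 uM BHQ-2-labelled ybbR peptide in pH 7.6 Hepes/MgCl2 buffer. Enzyme was pre-incubated with compound for 15 min at room temperature. Rate was taken from the 30-min fluorescence change (525/598 nm).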
G9a block = qHTS Assay for Inhibitors of Histone Lysine Methyltransferase G9a. G9a H3K9 monomethylation, AlphaScreen, 2 h. Histone-lysine N-methyltransferase EHMT2 (Homo sapiens), Q96KQ7. hit rate 8.8% among 350,000. Potency, µM (highest dose often 102 µM), usual class: inhibitors; also: nearly all actives have a fitted effect of over 75% in size
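Readings reflect AlphaScreen signal from monomethyl-H3K9 antibody detection. HMT at 20 nM; substrate b-H3K9 500 nM; cofactor SAM 20 uM; 2 h RT reaction; compounds tested as titrations in qHTS with 15 min preincubation.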
ALDH1A1 block = qHTS Assay for Inhibitors of Aldehyde Dehydrogenase 1 (ALDH1A1); Purified ALDH1A1, NADH fluorescence, propionaldehyde substrate; Potency, µM (titrated, usually from 75.3 µM), actives largely listed as inhibitors; hit rate 7.3% among 220,000; active = well fitted inhibition curve with a large enough effect, not every such curve was filed as active; inconclusive = small, poorly fitted or top-dose-only effect, or another doubt; inactive = no such curve, though single readings can be large or run the other way
Target sequence (P00352 whole entry, looked up): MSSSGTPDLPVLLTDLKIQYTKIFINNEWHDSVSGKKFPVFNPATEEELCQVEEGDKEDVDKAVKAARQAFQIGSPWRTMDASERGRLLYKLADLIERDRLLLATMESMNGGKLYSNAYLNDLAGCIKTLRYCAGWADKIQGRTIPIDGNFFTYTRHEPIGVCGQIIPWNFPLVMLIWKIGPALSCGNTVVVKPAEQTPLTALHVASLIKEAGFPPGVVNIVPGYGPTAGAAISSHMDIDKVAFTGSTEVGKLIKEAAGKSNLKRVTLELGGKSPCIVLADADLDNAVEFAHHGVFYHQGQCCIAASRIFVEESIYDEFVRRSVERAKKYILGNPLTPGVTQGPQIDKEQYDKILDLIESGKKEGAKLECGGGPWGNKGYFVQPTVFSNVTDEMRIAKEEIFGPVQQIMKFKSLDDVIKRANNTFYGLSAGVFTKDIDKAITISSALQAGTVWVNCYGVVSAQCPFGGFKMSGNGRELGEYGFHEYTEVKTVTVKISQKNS
KDM4E inh = qHTS Assay for Inhibitors of Human Jumonji Domain Containing 2E (JMJD2E); Lysine-specific demethylase 4E (Homo sapiens), B2RXH2; Potency, µM (titrated, usually from 57.1 µM), most hits filed as inhibitors; AID 2147, 2009; hit rate 1.6% among 230,000; JMJD2E catalytic domain, FDH-coupled NADH fluorescence (FDH is formaldehyde dehydrogenase); also: nearly all actives have a fitted effect of over 50% in size
Lamin A splicing = qHTS Assay for Modulators of Lamin A Splicing. AID 1487, 2009. hit rate 0.01% among 200,000. Potency, µM (highest dose often 46.1 µM), most hits filed as inhibitors. HeLa LMNA splicing GFP/RFP minigene ratio, 48 h; active = well fitted inhibition curve with a large enough effect in the signal ratio, with a control signal flat, not every such curve was filed as active; inconclusive = small, poorly fitted or top-dose-only effect, or effect the other way, or a change in a side signal; the % refers to the signal ratio
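Read-out is the ratio of GFP to DsRed2 object intensity, acquired by 488 nm laser-scanning cytometry on HeLa lamin A-EGFP minigene reporter cells. Compound incubation 48 hrs at 37 °C in Opti-MEM with 2% FBS; DMSO 0.5% final.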
Hits are given with their value; – = inactive; ? = inconclusive; · = not tested or not shown; ! = repeats disagree; [ ] = remark or other dose. Unless noted, calls follow the shape of the dose curve; as a rule, active = well fitted curve in the direction sought with a large enough effect; inconclusive = small, poorly fitted or top-dose-only effect, or another doubt; inactive = no such curve, though single readings can be large; an effect the other way counts as inactive or inconclusive.

SMILES	miR-21 reporter	Sfp PPTase inh	G9a block	ALDH1A1 block	KDM4E inh	Lamin A splicing
O=C1CCCc2cc(S(=O)(=O)NCC3CCC(C(=O)Nc4ccccc4F)CC3)ccc2N1 (stereo not given)	–	·	–	·	·	·
O=C(NC1CC(=O)N(c2ccccc2)C1)C1CCCCC1 (stereo not given)	–	·	–	·	·	–
O=C(Nc1ccc(Cl)cc1)C1C2C=CC3(O2)C1C(=O)N(CCCN1CCCCC1)C3C(=O)NC1CCCCC1 (stereo not given)	–	–	50µM	·	·	·
COCCSc1nc2c([nH]c3ccccc32)c(=O)n1-c1ccc(OC)c(OC)c1	?	·	–	·	·	–
O=C(/C=C/c1ccc(O)cc1)c1ccc(NC2=C(N3CCCCC3)C(=O)c3ccccc3C2=O)cc1	–	?	14µM	8.9µM	18µM	?
CN(C)c1ccc(N=Nc2ccccc2C(=O)OCC(=O)N(C)C2CCCCC2)cc1	–	–	20µM	–	–	?
CS/C(Nc1cc(Cl)ccc1Cl)=C(/C#N)C(=O)c1ccco1	–	–	14.1µM	?	–	·
O=C(O)c1ccc(-c2ccc(/C=C3\NC(=O)N(Cc4ccc(Cl)cc4)C3=O)o2)cc1	–	–	50µM	?	?	·
CC(Sc1ccc(S(=O)(=O)N2CCOCC2)cc1[N+](=O)[O-])C(=O)O (stereo not given)	–	–	?	?	–	–
N#CC1=C(N)SC(N)=C(C#N)C1c1c(Cl)cccc1Cl	–	7.1µM	11µM	22µM	?	–
Cc1cccc(C)c1NC(=O)c1csc2c1CCCC2	–	·	–	·	·	·
CC(C)c1ccc2oc(-c3ccc(NC(=O)c4cccc(Br)c4)cc3)nc2c1	–	·	–	·	·	·
CCOc1ccc(NC(=O)c2cc(S(=O)(=O)N3CCc4ccccc43)ccc2F)cc1	–	·	–	·	·	?
CCC(=O)N1CCc2cc(S(=O)(=O)NC(Cc3ccccc3)C(=O)Nc3ccc(Cl)cc3)ccc21 (stereo not given)	–	·	–	·	·	·
COc1cc(OC)c(-c2c3cc(O)c(=O)cc-3oc3cc(O)c(O)cc23)cc1OC	–	16µM	10µM	10µM	5µM	?
CCOc1ccc(S(=O)(=O)Nc2ncn[nH]2)cc1	–	–	–	·	·	·
CC(=O)c1cc2c(cc1NC(=O)CCn1cccc1)OCO2	–	50µM	?	32µM	?	–
CCNCCC(=O)N1c2ccccc2Sc2ccc(C(F)(F)F)cc21	–	–	–[0.501 µM]	·	·	·
COc1ccc(OC)c(S(=O)(=O)N2CCC(n3c(C)nc4cccnc43)CC2)c1	–	·	–	·	·	·
CCOC(=O)c1c(NC(=O)c2cc3nc(-c4ccc(OC)cc4)cc(C(F)(F)F)n3n2)sc(C)c1C	–	·	–	·	·	–
NC(=O)C1CCN(C(=S)NCCc2ccccc2)CC1	–	–	·	?	–	?
Cc1ccc2nc(NC(=O)C3CCCN(S(=O)(=O)c4cccc5nsnc45)C3)sc2c1 (stereo not given)	–	–	35µM	–	–	?
CN(C)c1ccc(/C=[N+](\[O-])C2N(c3ccccc3)C(=S)SC2(C)C)cc1 (stereo not given)	–	–	–	22µM	–	–
Cc1ccc(NC(=O)N2CCN(c3nnc(C)c4c(C)n(-c5ccccc5)nc34)CC2)c(Cl)c1	–	·	–	·	·	–
CCC(C)(C)C1CCC(=NNC(=S)Nc2ccccc2)CC1 (stereo not given)	–	–	7.9µM	?	?	·
SMILES	miR-21 reporter	Sfp PPTase inh	G9a block	ALDH1A1 block	KDM4E inh	Lamin A splicing
COC(=O)c1ccc(NC(=O)N2CCN(Cc3cc(=O)n4nc(-c5ccc(C)cc5)sc4n3)CC2)cc1	–	·	–	·	·	–
Cc1cc(Br)ccc1NC(=O)c1sc2nc3n(c(=O)c2c1C)CCCC3	–	·	12.6µM	·	·	–
O=C(O)c1cc(N/N=C/c2c[nH]c3ccccc23)ccc1Cl	–	–	45µM	·	·	·
O=C(CSc1nccn1-c1cccc(Cl)c1)Nc1cccc(C(F)(F)F)c1	–	·	11µM	·	·	–
CCCc1[nH]nc2c1C(c1cc(OC)cc(OC)c1)C(C#N)=C(N)O2 (stereo not given)	–	–	–	–	–	–
OC(CC#CCN1CCCC1)(c1ccccc1)c1ccccc1	–	–	28µM	·	–	·
CNCCCOc1ccc(C)cc1OC	–	45µM	·	?	–	·
CCC1CCCCN1C(=O)CSc1nnc(-c2ccco2)o1 (stereo not given)	–	–	?	20µM	–	–
COC(=O)c1ccc2c(=O)[nH]c(CSc3nc(C)cs3)nc2c1	–	–	39.8µM	23.8µM	?	·
Cn1c(C(=O)N2CCN(c3ccccc3)CC2)cc2cc(Cl)ccc21	–	–	·	·	·	·
FC(F)Oc1ccc(NC(=S)NCc2ccccc2)cc1	–	–	–	–	–	–
O=C(NNc1nc2ccccc2s1)Nc1ccc(F)cc1	–	100µM	–	·	–	·
OC/C=C/c1ccccc1	·	–	–	·	·	–
Cc1ccc2c(c1)C(c1ccc(F)cc1)N(C(=O)COc1ccc(Cl)cc1Cl)CC(=O)N2 (stereo not given)	?	·	–	·	·	·
CC(=O)Nc1ccc(-c2nnc3n(Cc4ccc(C)cc4)c(=O)c4ccccc4n23)cc1	–	·	–	·	·	·
OCCN(Cc1ccccc1)CC1CC2C=CC1C2 (stereo not given)	–	–	14.1µM	–	–	–
CCCCCC(=O)NC(Cc1ccc(OC)c([N+](=O)[O-])c1)C(=O)O (stereo not given)	–	–	–	13µM	–	–
CN(C)C(=O)c1ccc(NC(=O)COC(=O)C2CCN(S(=O)(=O)c3ccc4c(c3)OCCO4)CC2)cc1	·	·	40µM	·	·	·
CCOC(=O)C1=C(N)OC2=C(C(=O)CC(C)(C)C2)C1c1ccc(CC)s1 (stereo not given)	–	–	–	–	–	·
COc1ccccc1/C=N/NC(=O)Cn1cnc([N+](=O)[O-])n1	–	–	–	–	–	·
C=CCN1C(=O)N/C(=C/c2ccc(N3CCOCC3)o2)C1=O	?	?	31.6µM	?	–	?
C/C(=N\Nc1ccc(S(=O)(=O)N2CCOCC2)cc1[N+](=O)[O-])C(C)C	–	–	?	18µM	–	?
COc1ccc(Cl)c2c1[nH]c1nc(SCc3cccnc3)nnc12	–	–	?	–	–	–
CCOC(=O)C1=C(N)OC2=C(C(=O)CC(C)(C)C2)C1c1ccccc1OC (stereo not given)	–	–	·	–	–	–
COc1ccccc1CNC(=O)c1cc2cc(C)ccc2n1C	–	·	–	·	·	?
